Test results reported in PubChem BioAssay AID1159580 (chemical genetic matrix, 2015).
Hit rate of the full screen: of about 5,500 compounds, about 2,000 (36%) were called active. About 18% were inconclusive and are not listed. Rule as the data show it: active = normalized growth mostly below about 0.91 (no sharp cut-off); inconclusive = no clear call, values can overlap the other calls; inactive = mostly above about 0.92. The list shows a part of the results.

Test: chemical genetic growth profiling, strain panel (AID 1159580);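 also: tested at 20 µM; growth read once vehicle control cultures reached saturation at 30 °C; 1 = growth at the plate median or of vehicle wells; lower values mean less growth of the strain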
Settings: growth OD

Measured: normalized growth

O=C(O)CCC1NCC2CC1CN1CCCCC21 (configuration not stated)
inactive: S. cerevisiae deletion strains, locus YJR075W, strain HOC1, active compounds read low 1.01 | S. cerevisiae deletion strains, locus YKL009W, strain mrt4, active compounds read low 1.02 | S. cerevisiae deletion strains, locus YKL068W, active compounds read low 1 | S. cerevisiae deletion strains, locus YKL085W, strain MDH1 (second series), active compounds read low 1.02 | S. cerevisiae deletion strains, locus YKL085W, strain MDH1, active compounds read low 1.02 | S. cerevisiae deletion strains, locus YKL160W, strain elf1, active compounds read low 0.974 | S. cerevisiae deletion strains, locus YKL190W, strain CNB1, active compounds read low 1 | S. cerevisiae deletion strains, locus YKR001C, strain vps1, active compounds read low 0.995 | S. cerevisiae deletion strains, locus YKR026C, strain gcn3, active compounds read low 0.982 | S. cerevisiae deletion strains, locus YKR091W, strain srl3, active compounds read low 0.97 | S. cerevisiae deletion strains, locus YLL001W, strain dnm1, active compounds read low 0.954 | S. cerevisiae deletion strains, locus YLL026W, active compounds read low 0.98 | S. cerevisiae deletion strains, locus YLL041C, strain sdh2, active compounds read low 0.987 | S. cerevisiae deletion strains, locus YLR027C, strain aat2, active compounds read low 0.992 | S. cerevisiae deletion strains, locus YLR039C, strain RIC1, active compounds read low 0.998 | S. cerevisiae deletion strains, locus YLR058C, strain SHM2, active compounds read low 1.01 | S. cerevisiae deletion strains, locus YLR102C, strain apc9, active compounds read low 0.99 | S. cerevisiae deletion strains, locus YLR113W, strain HOG1, active compounds read low 0.983 | S. cerevisiae deletion strains, locus YLR221C, strain rsa3, active compounds read low 0.968 | S. cerevisiae deletion strains, locus YLR258W, strain gsy2, active compounds read low 0.992 | S. cerevisiae deletion strains, locus YLR262C, strain YPT6 (second series), active compounds read low 0.958 | S. cerevisiae deletion strains, locus YLR262C, strain YPT6, active compounds read low 0.97 | S. cerevisiae deletion strains, locus YLR268W, strain sec22, active compounds read low 0.988 | S. cerevisiae deletion strains, locus YLR320W, strain mms22, active compounds read low 0.962 | S. cerevisiae deletion strains, locus YLR330W, strain CHS5, active compounds read low 1.01 | S. cerevisiae deletion strains, locus YLR342W, strain FKS1 (second series), active compounds read low 1.05 | S. cerevisiae deletion strains, locus YLR342W, strain FKS1, active compounds read low 0.981 | S. cerevisiae deletion strains, locus YLR357W, strain rsc2, active compounds read low 0.971 | S. cerevisiae deletion strains, locus YLR370C, strain arc18, active compounds read low 0.978 | S. cerevisiae deletion strains, locus YLR371W, strain rom2, active compounds read low 0.998 | S. cerevisiae deletion strains, locus YLR384C, strain iki3, active compounds read low 0.969 | S. cerevisiae deletion strains, locus YLR418C, strain cdc73, active compounds read low 0.923 | S. cerevisiae deletion strains, locus YML016C, strain PPZ1, active compounds read low 1 | S. cerevisiae deletion strains, locus YML032C, strain rad52, active compounds read low 1 | S. cerevisiae deletion strains, locus YML120C, strain ndi1, active compounds read low 0.956 | S. cerevisiae deletion strains, locus YML124C, strain tub3, active compounds read low 0.997 | S. cerevisiae deletion strains, locus YMR058W, strain fet3, active compounds read low 0.969 | S. cerevisiae deletion strains, locus YMR078C, strain ctf18, active compounds read low 1 | S. cerevisiae deletion strains, locus YMR125W, strain sto1, active compounds read low 0.962 | S. cerevisiae deletion strains, locus YMR129W, active compounds read low 0.989 | S. cerevisiae deletion strains, locus YMR205C, strain PFK2, active compounds read low 0.964 | S. cerevisiae deletion strains, locus YMR223W, strain ubp8, active compounds read low 1.02 | S. cerevisiae deletion strains, locus YMR231W, strain pep5, active compounds read low 0.985 | S. cerevisiae deletion strains, locus YMR263W, strain SAP30, active compounds read low 0.998 | S. cerevisiae deletion strains, locus YMR307W, strain GAS1, active compounds read low 1.07 | S. cerevisiae deletion strains, locus YNL067W, strain RPL9B, active compounds read low 0.999 | S. cerevisiae deletion strains, locus YNL071W, strain lat1, active compounds read low 0.991 | S. cerevisiae deletion strains, locus YNL128W, strain TEP1, active compounds read low 1.02 | S. cerevisiae deletion strains, locus YNL153C, strain GIM3, active compounds read low 0.989 | S. cerevisiae deletion strains, locus YNL183C, strain NPR1, active compounds read low 0.938 | S. cerevisiae deletion strains, locus YNL209W, strain ssb2, active compounds read low 0.984 | S. cerevisiae deletion strains, locus YNL233W, strain BNI4, active compounds read low 1.01 | S. cerevisiae deletion strains, locus YNL248C, strain rpa49, active compounds read low 0.998 | S. cerevisiae deletion strains, locus YNL250W, strain rad50, active compounds read low 1.01 | S. cerevisiae deletion strains, locus YNL271C, strain bni1, active compounds read low 1 | S. cerevisiae deletion strains, locus YNL298W, strain CLA4, active compounds read low 0.997 | S. cerevisiae deletion strains, locus YNL307C, strain MCK1, active compounds read low 1 | S. cerevisiae deletion strains, locus YNL322C, strain KRE1 (second series), active compounds read low 0.97 | S. cerevisiae deletion strains, locus YNL322C, strain KRE1, active compounds read low 1.01 | S. cerevisiae deletion strains, locus YNR049C, strain mso1, active compounds read low 0.971 | S. cerevisiae deletion strains, locus YNR052C, strain pop2, active compounds read low 1 | S. cerevisiae deletion strains, locus YOL006C, strain TOP1, active compounds read low 1.04 | S. cerevisiae deletion strains, locus YOL012C, strain htz1 0.732 | S. cerevisiae deletion strains, locus YOL147C, strain pex11, active compounds read low 1 | S. cerevisiae deletion strains, locus YOR001W, strain rrp6, active compounds read low 1.01 | S. cerevisiae deletion strains, locus YOR061W, strain CKA2, active compounds read low 1 | S. cerevisiae deletion strains, locus YOR069W, strain VPS5, active compounds read low 1 | S. cerevisiae deletion strains, locus YOR070C, strain gyp1, active compounds read low 0.973 | S. cerevisiae deletion strains, locus YOR080W, strain dia2, active compounds read low 0.964 | S. cerevisiae deletion strains, locus YOR083W, strain WHI5, active compounds read low 0.965 | S. cerevisiae deletion strains, locus YOR106W, strain vam3, active compounds read low 0.968 | S. cerevisiae deletion strains, locus YOR136W, strain idh2, active compounds read low 0.998 | S. cerevisiae deletion strains, locus YOR144C, strain elg1, active compounds read low 0.988 | S. cerevisiae deletion strains, locus YOR184W, strain ser1, active compounds read low 1.04 | S. cerevisiae deletion strains, locus YOR231W, strain MKK1, active compounds read low 1.04 | S. cerevisiae deletion strains, locus YOR265W, strain rbl2, active compounds read low 0.977 | S. cerevisiae deletion strains, locus YOR270C, strain vph1, active compounds read low 0.951 | S. cerevisiae deletion strains, locus YOR290C, strain snf2, active compounds read low 0.916 | S. cerevisiae deletion strains, locus YOR316C, strain cot1, active compounds read low 0.992 | S. cerevisiae deletion strains, locus YPL051W, strain arl3, active compounds read low 0.982 | S. cerevisiae deletion strains, locus YPL055C, strain LGE1, active compounds read low 0.99 | S. cerevisiae deletion strains, locus YPL078C, strain atp4, active compounds read low 0.983 | S. cerevisiae deletion strains, locus YPL106C, strain sse1, active compounds read low 0.946 | S. cerevisiae deletion strains, locus YPL240C, strain hsp82, active compounds read low 0.974 | S. cerevisiae deletion strains, locus YPL241C, strain CIN2, active compounds read low 0.995 | S. cerevisiae deletion strains, locus YPL256C, strain CLN2, active compounds read low 1.02 | S. cerevisiae deletion strains, locus YPR119W, strain clb2, active compounds read low 0.991 | S. cerevisiae deletion strains, locus YPR141C, strain kar3, active compounds read low 0.987 | S. cerevisiae deletion strains, locus YPR163C, strain tif3, active compounds read low 0.983 | S. cerevisiae deletion strains, locus YPR167C, strain met16, active compounds read low 0.981 | S. cerevisiae deletion strains, strain wtn01, active compounds read low 0.999 | S. cerevisiae strains, strain wild type, active compounds read low 1.01
